{"source": "PubChem BioAssay (Tox21)", "note": "Unmarked numbers belong to inactive results. Calls come from the whole dose curve; as a rule, active = well fitted cell-killing curve with a large enough effect in the repeat runs; inconclusive = weak or mixed curves, or effect the other way; inactive = flat fitted curve, though single readings scatter. % is set by controls: 0 for no effect and ±100 for the full control effect."}
{"assay": "qHTS assay to identify small molecule HDAC inhibitors - cell viability counter screen (AID 1259365); note: nearly all actives have a fitted effect of over 50% in size", "details": "HCT-116 viability, CellTiter-Glo ATP luminescence, 2 h; series mostly up to 92.4 µM; activity change, negative = cytotoxicity: at the top concentration", "text": "U.S. Tox21 Program National Center for Advancing Translational Sciences [NCATS] NIH Chemical Genomics Center [NCGC] U.S. Environmental Protection Agency [EPA] National Institutes of Environmental Health Sciences [NIEHS] National Toxicology Program [NTP] U.S. Food and Drug Administration [FDA] Tox21 Assay Overview: Histone deacetylases (HDACs) are a group of epigenetic enzymes that regulate gene expression by histone deacetylation. HDACs are capable of introducing epigenetic modifications and such aberrations contribute to the onset and progression of several human diseases, thus making HDACs a popular therapeutic target. For identifying endogenous class I/II HDAC inhibitors a homogenous, luminogenic HDAC I/II cell based assay was used to measure the relative activity of class I and II HDACs from cells. Wild type HCT-116 cells were used to screen Tox21 compound libraries for identifying class I/II HDAC inhibitors.\nTox21 Assay Protocol Summary: HCT-116 cells were dispensed at 1,500 per well in 5uL of culture medium into white solid bottom 1536-well plates (Greiner Bio-One, Monroe, NC) using a Multidrop Combi (Thermo Scientific, Waltham, MA) dispenser. The assay plates were incubated at 37 C and 5% CO2 for an overnight, and then 23nL of compounds dissolved in DMSO and positive control were transferred using a Pintool station (Wako, San Diego, CA). The assay plates were incubated at 37C and 5% CO2 for 2hr. After compound treatment, 4uL of CellTiter-Glo reagent (Promega Corporation, Madison, WI) was added to each well of the assay plates using Flying Reagent Dispenser (FRD, Aurora Discovery, San Diego, CA) and incubated the assay plates at room temperature for 30min. The luminescence signal was quantified using a ViewLux plate reader (Perkin Elmer, Shelton, CT)."}
{"smiles": "CN(C)C(=O)NC1(c2ccccc2)CCN(CCC[C@]2(c3ccc(Cl)c(Cl)c3)CCCN(C(=O)c3ccccc3)C2)CC1", "activity change, negative = cytotoxicity": "-5.58% [at 19 µM]"}
{"smiles": "CCOC(=O)CS", "activity change, negative = cytotoxicity": "-5.21%"}
{"smiles": "OCCN(CCO)CCN(CCO)CCO", "activity change, negative = cytotoxicity": "0.0026%"}
{"smiles": "CC(C)C[C@H](NC(=O)OCC1c2ccccc2-c2ccccc21)C(=O)O", "activity change, negative = cytotoxicity": "5.64%"}
{"smiles": "C=CCCC=C", "activity change, negative = cytotoxicity": "-1.28%"}
{"smiles": "Cc1nc(N)nc(N)c1-c1ccc(Cl)c(Cl)c1", "activity change, negative = cytotoxicity": "-15.8% [at 42.5 µM]"}
{"smiles": "CCCNC(C)(C)COC(=O)c1ccccc1", "activity change, negative = cytotoxicity": "2.85% [at 42.5 µM]"}
{"smiles": "O=C(CC(=O)C(F)(F)F)c1ccccc1", "activity change, negative = cytotoxicity": "-10.9%"}
{"smiles": "CC1(O)CSC(C)(O)CS1", "note": "(stereo not given)", "activity change, negative = cytotoxicity": "0.283%"}
{"smiles": "CN1CCN(C2=Nc3ccccc3Oc3ccc(Cl)cc32)CC1", "activity change, negative = cytotoxicity": "-0.998% [at 42.5 µM]"}
{"smiles": "Cc1c(C(=O)NCCO)[n+](=O)c2ccccc2n1[O-]", "activity change, negative = cytotoxicity": "0.955% [at 42.5 µM]"}
{"smiles": "O=C1N(c2ccccc2)c2ccccc2C1(Cc1ccncc1)Cc1ccncc1", "activity change, negative = cytotoxicity": "-2.06% [at 42.5 µM]"}
{"smiles": "CCOc1ccccc1N", "activity change, negative = cytotoxicity": "1.53%"}
{"smiles": "ICCc1ccccc1", "activity change, negative = cytotoxicity": "-7.52%"}
{"smiles": "CO[C@@]1(NC(=O)CSCC#N)C(=O)N2C(C(=O)O)=C(CSc3nnnn3C)CS[C@@H]21", "activity change, negative = cytotoxicity": "-1.79% [at 42.5 µM]"}
{"smiles": "C=Cc1ccccc1", "activity change, negative = cytotoxicity": "-0.685%"}
{"smiles": "CC(C)(C)C1CCCCC1=O", "note": "(stereo not given)", "activity change, negative = cytotoxicity": "0.132%"}
{"smiles": "O=C(O)CN(CCN(CC(=O)O)CC(=O)O)CCN(CC(=O)O)CC(=O)O", "activity change, negative = cytotoxicity": "3.61% [at 19 µM]"}
{"smiles": "CC(C)C(=O)OCC(C)(C)C(O)C(C)C", "note": "(stereo not given)", "activity change, negative = cytotoxicity": "0.595%"}
{"smiles": "FC(F)(F)C(Cl)(Cl)Cl", "activity change, negative = cytotoxicity": "0.433%"}
{"smiles": "c1ccc(CN(CC2=NCCN2)c2ccccc2)cc1", "activity change, negative = cytotoxicity": "1.49% [at 42.5 µM]"}
{"smiles": "Cc1ccc([N+](=O)[O-])cc1Cl", "activity change, negative = cytotoxicity": "-0.556%"}
{"smiles": "O=C1CCCCCCCCCCC(=O)OCCO1", "activity change, negative = cytotoxicity": "-12.4%"}
{"smiles": "CC(=O)N[C@@H](CC(C)C)C(=O)O", "activity change, negative = cytotoxicity": "-1.54% [at 42.5 µM]"}
{"smiles": "CN(CCCN1c2ccccc2CCc2ccccc21)CC(=O)c1ccc(Cl)cc1", "activity change, negative = cytotoxicity": "0.339% [at 42.5 µM]"}
{"smiles": "CCCCCCCCCCCCOCCOS(=O)(=O)O", "activity change, negative = cytotoxicity": "-11.7%"}
{"smiles": "CC/C=C\\CCOC(=O)C(C)C", "activity change, negative = cytotoxicity": "1.75%"}
{"smiles": "CC1=C2[C@H](/C=C(\\C)C(=O)O)CC[C@@H](C)[C@H]2CC1", "activity change, negative = cytotoxicity": "-2.26%"}
{"smiles": "C=C(C)C(=O)OCCOP(=O)(O)O", "activity change, negative = cytotoxicity": "-5.53%"}
{"smiles": "COc1cc(C)ccc1C(C)C", "activity change, negative = cytotoxicity": "2.05%"}
{"smiles": "CC(C)NCC(O)COc1ccc(CCOCC2CC2)cc1", "note": "(stereo not given)", "activity change, negative = cytotoxicity": "-2.76% [at 42.5 µM]"}
{"smiles": "CCN(O)CC", "activity change, negative = cytotoxicity": "-0.288%"}
{"smiles": "Cc1nnc(SCC2=C(C(=O)O)N3C(=O)[C@@H](NC(=O)Cn4cnnn4)[C@H]3SC2)s1", "activity change, negative = cytotoxicity": "-1.72% [at 42.5 µM]"}
{"smiles": "CCCCCCCOC(=O)CCC", "activity change, negative = cytotoxicity": "-3.3%"}
{"smiles": "CCNCCO", "activity change, negative = cytotoxicity": "-2.09%"}
{"smiles": "FC(F)(F)c1ccccc1", "activity change, negative = cytotoxicity": "-1.08%"}
{"smiles": "Cc1cn([C@@H]2O[C@H](CO)[C@@H](O)[C@@H]2F)c(=O)[nH]c1=O", "activity change, negative = cytotoxicity": "0.118% [at 42.5 µM]"}
{"smiles": "O=C(Cl)c1cccc([N+](=O)[O-])c1", "activity change, negative = cytotoxicity": "4.8%"}
{"smiles": "CCc1cc2cc(OC)c(OC)cc2c(Cc2ccccc2)n1", "activity change, negative = cytotoxicity": "-10.1% [at 42.5 µM]"}
{"smiles": "CCN[C@H]1CN(CCCOC)S(=O)(=O)c2sc(S(N)(=O)=O)cc21", "activity change, negative = cytotoxicity": "0.976% [at 42.5 µM]"}
